The values that follow come from PubChem BioAssay AID912 (National Center for Advancing Translational Sciences (NCATS), 2007).

Where “and” joins values, the source holds several entries; their conditions need not be identical. Identical values can stand only once. The whole screen tested about 70,000 compounds, of which about 470 (0.67%) were called active. Roughly 18% stayed inconclusive and do not appear here. The sample as a whole holds a higher share of actives than the screen did. Unmarked numbers belong to inactive results. Calls follow the shape of the full dose curve.
% is scaled to controls: 0 for no effect and ±100 for the full control effect; potency is read from the fitted curve at half-maximal effect.

The assay is described as follows: qHTS Assay for Anthrax Lethal Toxin Internalization. Also: nearly all actives have a fitted effect of over 50% in size. The conditions noted are these: Cells, FRET ratio (460/530); series mostly up to 40 µM; activity change, negative = inhibition: at the top concentration. In general terms: qHTS replaces the single test concentration by a dilution series.
For the compound `COc1ccc2nccc(C(=O)O)c2c1`, the activity change, negative = inhibition is -6.5% [at 3.58 µM].
Regarding `CC(=O)OCC1OC(C#Cc2ccccc2Cl)C=CC1OC(C)=O` (stereo not drawn), the activity change, negative = inhibition was -7.54% [at 8 µM].
Consider `COCCNC(=O)COc1ccc(C)c(C)c1`, for which the “activity change, negative = inhibition” value is -6.37%.
With `COc1ccc2c(=O)cc(-c3ccccc3)oc2c1O`, the “activity change, negative = inhibition” value is 0.763%.
Same read-out and setting: in the case of `CO[C@@H]1COC(=O)[C@H](Cc2ccccc2)NC(=O)C/C=C\[C@@H](C)[C@H](OC)COC(=O)[C@@H](C)NC(=O)C/C=C\[C@H]1C` it was 5.09% [at 1.6 µM] and -1.18% [at 8 µM].
As to `COc1ccc(N)c(C)c1`, the “activity change, negative = inhibition” value is 1.73%.
Regarding `O=C(O)c1nccnc1C(=O)Nc1ccc(Br)cn1`, the “activity change, negative = inhibition” value is 2.29%.
As for `COc1ccc(C(=O)N2CCC3(CCCN(C(c4ccccc4)c4ccccc4)C3)CC2)cc1`, the “activity change, negative = inhibition” value is -11.5%.
For `CC(=O)c1c(O)c(C)c(O)c(Cc2c(O)c3c(c(C(=O)/C=C\c4ccccc4)c2O)OC(C)(C)C=C3)c1O`, the Potency is 15.8 µM (active).
Turning to `CC(C)CO`, the “activity change, negative = inhibition” value is -3.46%.
Consider `CCC[C@@H]1C[C@@]1(CCC)C(NC(=O)c1ccc(-c2ccccc2)cc1)c1cccc(Cl)c1` (stereo partly drawn), for which the “activity change, negative = inhibition” value is -10.9%.
With `Cc1nc2ccccc2c2oc(C(=O)NCCCN3CCC(C)CC3)cc12`, the Potency was 5.01 µM (active).
For `CCCCC[C@H](O)CCCC(=O)O`, the “activity change, negative = inhibition” value was 6.3%.
With `C[C@H]1CC[C@H](C(=O)O)N[C@@H]1c1ccc(C#Cc2ccccc2)cc1`, the activity change, negative = inhibition is 0.0911% [at 1.6 µM].
Take `CO[C@H]1COC(=O)CCC[C@@H](C)[C@H](OC)COC(=O)[C@@H](C)NC(=O)C/C=C\[C@@H]1C`: the activity change, negative = inhibition was -7.25% [at 8 µM].
As for `c1ccc(Oc2ccccc2)cc1`, the “activity change, negative = inhibition” value is 12%.
The same measure, in the same setting: for `OCCCNCc1ccccn1` the value was 9.72% [at 8 µM].
Take `O=C(CSC1=Nc2ccccc2C2=NC(c3ccccc3)C(=O)N12)NCC1CCCO1` (stereo not drawn): the “activity change, negative = inhibition” value was 0.99%.
In the case of `CCOc1ccc(/C(O)=C2/C(=O)C(=O)N(Cc3cccnc3)C2c2ccc(N(C)C)cc2)c(C)c1` (stereo not drawn), the “activity change, negative = inhibition” value was 2.08%.
As to `CC1CCCC(C)N1CCCNC(=O)c1cc2c(=O)n(C)c3ccccc3c2n1C` (stereo not drawn), the Potency was 3.98 µM (active).
Regarding `COC(=O)[C@@H]1CC[C@H](C)[C@@H](c2ccc(C)cc2)N1C(=O)c1ccc(/C=N\OC[C@@H](O)COCc2ccco2)cc1`, the activity change, negative = inhibition was 12.1% [at 8 µM].
With `O=C1[C@H]2[C@H]3[C@H](O)[C@H](O)C/C(=N/OCc4ccccc4)[C@H]3CC[C@@H]2C(=O)N1Cc1ccccc1`, the activity change, negative = inhibition was 0.866% [at 1.6 µM].
Take `C/C(CCN1CCCCc2nc(C)c(C)cc21)=N\O[C@@H](C)c1cn([C@@H]2COC[C@@H]2O)nn1`: the activity change, negative = inhibition was 16% [at 8 µM].
For `COc1ccc(/C=C/NC(=O)Cc2ccc(OC)c(OC)c2)cc1`, the activity change, negative = inhibition is -11.3% [at 8 µM].
On to `CCC[C@@H]1C[C@@]1(CCC)C(NS(=O)(=O)c1cccc2cccnc12)c1ccc(Cl)cc1` (stereo partly drawn), for which the activity change, negative = inhibition entry is “inactive”.
Take `CC(C)CN1CCc2nc(-c3ccccc3)c3c(c2C1)COC(C)C3` (stereo not drawn): the activity change, negative = inhibition was -16% [at 8 µM].
With `CCCOC(=O)Nc1ccccc1C(N)=O`, the “activity change, negative = inhibition” value is 0.458%.
As for `COc1ccc(NC(=O)C2CCCN(S(=O)(=O)c3cccc4cccnc34)C2)cc1` (stereo not drawn), the Potency was 3.16 µM (active).
As for `COCCn1c(=O)c(-c2cccs2)nc2cncnc21`, the “activity change, negative = inhibition” value is -5.15%.
Still for that read-out and setting: for `Cc1nc2cnc(N3CCNCC3)nc2n(CCc2ccccc2)c1=O` the value was 1.57%.
Consider `Brc1cc(Br)c(Oc2cc(Br)c(Br)cc2Br)cc1Br`, for which the Potency is 1 µM (active).
With `Oc1cc2c(cc1O)CN(C(=S)NCCc1ccc(Cl)cc1)CCC2`, the Potency was 15.8 µM (active).
With `CCCC[C@@H]1C[C@H]1C(NC(=O)c1ccco1)c1ccc(C(=O)OC)cc1` (stereo partly drawn), the “activity change, negative = inhibition” value was -5.36%.
As for `CN1CCN(CCCNC(=O)c2cc3c(=O)oc4ccccc4c3s2)CC1`, the “activity change, negative = inhibition” value was -6.55%.
Consider `Cn1c(=O)c(C(=O)Nc2ncccn2)c(O)c2ccccc21`, for which the “activity change, negative = inhibition” value is -1.9%.
Regarding `Cn1c(C(=O)N2CCC(C(N)=O)CC2)cc2c(=O)n(C)c3ccccc3c21`, the “activity change, negative = inhibition” value is 15%.
Still for that read-out and setting: for `COC(=O)NC(c1ccccc1)[C@]1(C(C)=O)CCCC1=O` (stereo partly drawn) the value was -2.74% [at 8 µM].
Take `CC(C)[C@@H](CC(=O)N[C@@H]1CCNC[C@H]1C(=O)N[C@H](CC(=O)N[C@@H](CCC(=O)O)CC(=O)O)Cc1ccccc1)NC(=O)C[C@H](CO)NC(=O)[C@@H]1CNCC[C@H]1N`: the “activity change, negative = inhibition” value was 0.529%.
On to `CCOC(=O)Cn1c(CN(Cc2ccccc2)Cc2ccccc2)nc2c1c(=O)[nH]c(=O)n2C`, for which the “activity change, negative = inhibition” value is 6.87%.
Regarding `CC(C)C[C@@H](CC(=O)N[C@@H](CCC(=O)O)CC(=O)O)NC(=O)[C@@H]1CCCC[C@H]1NC(=O)C[C@@H](NC(=O)C[C@H](Cc1c[nH]c2ccccc12)NC(=O)[C@@H]1CCCC[C@H]1N)C(C)C`, the “activity change, negative = inhibition” value is -15.8%.
`CN=C1SC(C(=O)O)CC(=O)N1C` (stereo not drawn): the “activity change, negative = inhibition” value is 0.241%.
Turning to `COc1ccc2[nH]cc(CCNc3ncnc4ccc(-c5ccc(C(=O)N(C)C)cc5)cc34)c2c1`, the “activity change, negative = inhibition” value was -21.2%.
Regarding `Nc1ccccc1N`, the “activity change, negative = inhibition” value was -3.5%.
For the compound `CC(=O)N1CCC2(CCCN(Cc3ccccc3)C2)CC1`, the “activity change, negative = inhibition” value is 1.54%.
As to `O=C(Nc1ccccc1-c1nnn(CC(=O)N2CCN(c3ccccc3)CC2)n1)c1cccs1`, the “activity change, negative = inhibition” value was -1.38%.
For the compound `Cn1c(C(=O)NCCN2CCc3ccccc3C2)cc2c(=O)[nH]c3ccccc3c21`, the “activity change, negative = inhibition” value was 10.3%.
Take `CCCC(Cl)CCCC(Cl)CCC(Cl)CCC(Cl)CCC(Cl)CCCC(Cl)CCC` (stereo not drawn): the “activity change, negative = inhibition” value is -11.1%.
Regarding `CCCC[C@H]1C(=O)N(c2ccccc2)N(c2ccc(O)cc2)C1=O`, the activity change, negative = inhibition was -4.13% [at 3.58 µM].
